An excerpt weighted towards active compounds, which were near 28% of everything screened.
CYP2C19 activ = human CYP2C19 activators, primary screen, biochemical, luminescence; Cytochrome P450 2C19 (Homo sapiens), P33261; recombinant CYP2C19, luciferin-H EGE luminescence; hits give high values; 0 = fully inhibited enzyme, 1 = untreated enzyme; activation factor at 5 µM; 96,000 tested, under 10 active; AID 1025, 2008;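 active means activation factor of at least 2 at 5 µM in the primary screen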;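 further: 0 = wells with 2.5 mM tranylcypromine and 1 = vehicle-only wells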
CYP2C9 act = human CYP2C9 activators, primary screen, biochemical, luminescence | Cytochrome P450 2C9 (Homo sapiens), P11712 | recombinant CYP2C9, luciferin-H conversion; hits give high values; factor 1 = untreated enzyme, 0 = blocked | activation factor at 5 µM | hit rate 1.4% among 96,000;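 active means activation factor of 2 or more for CYP2C9 at a 5 µM dose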;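 further: 0 = sulfaphenazole-blocked wells and 1 = vehicle-only wells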
Mac1 fbg inh = inhibitors of CD11b/CD18 adhesion to fibrinogen, primary screen, K562 cells, luminescence; ATPlite luminescence; Mn2+ added to activate the integrin; inhibition, % at 10 µM; hit rate 0.54% among 93,000;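 active means primary inhibition of 50% or more at 10 µM, then 40% or more on retest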
Target sequence (P05107 whole entry, looked up, other chains not shown): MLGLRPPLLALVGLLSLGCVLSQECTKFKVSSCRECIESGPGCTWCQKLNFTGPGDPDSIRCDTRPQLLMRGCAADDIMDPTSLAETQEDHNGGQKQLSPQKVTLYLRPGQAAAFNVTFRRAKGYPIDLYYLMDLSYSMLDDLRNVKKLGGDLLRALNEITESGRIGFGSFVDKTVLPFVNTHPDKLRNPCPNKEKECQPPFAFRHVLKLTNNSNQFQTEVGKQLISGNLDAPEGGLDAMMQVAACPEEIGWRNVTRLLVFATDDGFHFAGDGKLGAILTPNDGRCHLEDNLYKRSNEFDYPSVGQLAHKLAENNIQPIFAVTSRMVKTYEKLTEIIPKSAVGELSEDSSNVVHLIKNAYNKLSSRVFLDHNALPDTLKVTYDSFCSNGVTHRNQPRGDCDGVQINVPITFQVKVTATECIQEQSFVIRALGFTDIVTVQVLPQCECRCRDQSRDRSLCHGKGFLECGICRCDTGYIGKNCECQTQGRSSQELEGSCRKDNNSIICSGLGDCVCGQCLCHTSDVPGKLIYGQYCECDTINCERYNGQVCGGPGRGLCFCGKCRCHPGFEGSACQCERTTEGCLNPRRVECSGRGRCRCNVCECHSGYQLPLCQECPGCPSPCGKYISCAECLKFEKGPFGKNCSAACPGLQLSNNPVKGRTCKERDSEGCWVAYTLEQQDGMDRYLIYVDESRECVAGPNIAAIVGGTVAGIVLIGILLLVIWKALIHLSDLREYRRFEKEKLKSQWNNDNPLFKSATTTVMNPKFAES
CYP2C9 inhib = blockers of cytochrome P450 2C9 activity – biochemical, luminescence, ADME assay, primary screen | P11712 | CYP2C9 Supersomes, luciferin-H conversion | inhibition, % at 5 µM | hit rate 20% among 96,000;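 active means blocking of liver enzyme CYP2C9 beyond about 50% at 5 µM, limit read from the data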
CD11b adhes enh = enhancers of CD11b/CD18 adhesion to fibrinogen, primary screen, K562 cells, luminescence. activation, % at 10 µM. ATPlite luminescence. Integrin beta-2 (Homo sapiens) + Integrin alpha-M (Homo sapiens), P05107+P11215. hit rate 0.07% among 93,000;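 active means 10 µM primary screen giving 50% or more activity, confirmed by 40% or more on retest at that dose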
CYP2C19 inh = blockers of cytochrome P450 2C19 activity – biochemical, luminescence, ADME assay, primary screen; P33261; CYP2C19 Supersomes, luciferin-H EGE luminescence, 30 min; inhibition, % at 5 µM; hit rate 21% among 96,000; AID 778, 2007;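 active means CYP2C19 inhibition above a set limit at 5 µM in the primary screen, cut at about 50% in these data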;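 further: plate controls were negative control wells for no effect and 2.5 mM tranylcypromine positive control for full effect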
* hit, by the source's call; / = no result shown.

SMILES | CYP2C19 activ | CYP2C9 act | Mac1 fbg inh | CYP2C9 inhib | CD11b adhes enh | CYP2C19 inh
COc1cccc(Oc2cn[nH]c2-c2ccc(O)cc2O)c1 | 0 | 0 | / | 97* | / | 98*
COc1cccc(NC(=O)c2cn(C)c(=O)c3cc(OC)c(OC)cc23)c1 | 1.1 | 0.8 | / | 18 | / | -6
COCc1nnc(NC(=O)CC(C)c2ccccc2)s1 (stereo not drawn) | 0.7 | 0.8 | -14 | 21 | -2 | 28
Cc1cccc(NC(=O)Cn2c(=O)oc3ccccc32)c1 | 0.4 | 0.9 | -5 | 6 | -2 | 58*
COc1ccc2c(c1)c(C(C)=O)c(C)n2-c1ccccc1 | 0 | 0.1 | -44 | 88* | -2 | 97*
COc1cc(-c2nnc(CSc3nc4ccccc4s3)o2)cc(OC)c1OC | 0.5 | 0.3 | 3 | 65* | 4 | 53*
CCOc1ccccc1NC(=O)N1CCC(NC(=O)c2cccc(C)c2)CC1 | 0.6 | 2.6* | -11 | -164 | -3 | 37
COc1cc2c(cc1OC)C(Nc1ccccc1)=NC(C)(C)C2 | / | / | 6 | / | 0 | /
CCOc1cc(CNCCSc2nnnn2C)cc(Br)c1OCc1ccc(F)cc1 | / | / | 34 | / | 1 | /
CCNc1nc(NC(C)C)nc(N(C#N)CCOc2ccc(Cl)cc2Cl)n1 | 0.2 | 0.9 | 28 | 12 | -4 | 77*
CCCC(=O)Nc1cccc(NC(=O)c2ccc3c(c2)OCCO3)c1 | 0.4 | 0.6 | -8 | 36 | 1 | 59*
CCOC(=O)c1c(-c2ccccc2)csc1NC(=O)CSc1nnnn1C | 0.6 | 0.2 | 4 | 80* | -2 | 45
Nc1ccccc1-c1nc2ccccc2[nH]1 | 0.5 | 0.4 | -17 | 56* | 0 | 47
CCOC(=O)c1cc(C(C)=O)n2ccccc12 | 1.1 | 1.5 | 2 | -51 | -2 | -10
COC(=O)c1sc2ccccc2c1-n1cccc1C(=O)C(=O)Nc1ccccc1 | 0.8 | 0 | / | 100* | / | 24
CCOC(=O)Cn1nnc(-c2ccc(SC)cc2)n1 | 0.5 | 1 | 6 | -3 | -3 | 46
Nc1c(C(=O)c2ccccc2)oc2ccccc12 | 0.1 | 0.7 | -19 | 34 | 0 | 85*
COc1cccc(C2(O)CCN(C(=O)C3CC3)CC2)c1 | 0.8 | 1 | 11 | -4 | -2 | 19
O=C(NC1CCCC1)c1ccc(CNc2c(N3CCOCC3)c(=O)c2=O)cc1 | 1.2 | 1.2 | 2 | -20 | -1 | -21
Clc1ccc(Cl)c(OCc2cc(-c3ccccc3Cl)on2)c1 | 0.7 | 1.4 | / | -41 | / | 28
Nc1ccccc1Oc1ncc(C(F)(F)F)cc1Cl | 0.3 | 1.2 | / | -20 | / | 72*
CCOc1ccc(-c2[nH]ncc2Oc2cccc(OC)c2)c(O)c1 | 0 | 0 | 12 | 100* | 2 | 99*
O=C(Oc1ccc(Br)cc1C(=S)N1CCCC1)c1ccccc1Cl | 0.4 | 0.6 | / | 35 | / | 57*
COc1ccc2nc(Nc3sc4c(c3C(N)=O)CCCC4)sc2c1 | / | / | 24 | / | 54 | /
COc1c2c(nc3occc13)C(CCC(C)(C)O)(OC)C(O)CC2 (stereo not drawn) | 0.4 | 0.5 | -9 | 54* | 4 | 56*
SMILES | CYP2C19 activ | CYP2C9 act | Mac1 fbg inh | CYP2C9 inhib | CD11b adhes enh | CYP2C19 inh
O=C(Nc1ccc(S(=O)(=O)N2CCCc3ccccc32)cc1)C1CCCO1 (stereo not drawn) | 0.4 | 0.3 | -12 | 65* | 7 | 60*
CCC/C(=N\NC(=O)c1csc(C)c1C)c1cccs1 | 0.3 | 1.2 | 2 | -19 | -3 | 67*
CN1C(=O)c2cccc3c(S(=O)(=O)NCc4ccco4)ccc1c23 | 0.1 | 0.2 | -18 | 79* | 0 | 94*
O=C(CN1CCC(n2nnc3cc(F)ccc32)CC1)N1CCc2ccccc2C1 | 0.5 | 0.9 | -2 | 14 | 1 | 52*
CC(=O)Nc1cccc(NS(=O)(=O)Cc2ccc(Cl)cc2)c1 | 0 | 1.3 | 0 | -26 | -7 | 96*
CCCOc1ccc(CNC(=O)Cn2c(=O)oc3ccccc32)cc1 | 0.8 | 1.5 | -6 | -50 | 2 | 22
CSCCC(NC(=O)c1cncc(Br)c1)C(=O)O (stereo not drawn) | 0.8 | 0.9 | 1 | 15 | -5 | 17
CS(=O)(=O)N1CC(C(=O)NC2CC2)Oc2ccc(Cl)cc21 (stereo not drawn) | 0.5 | 0.7 | -3 | 29 | 2 | 46
Cc1cccc(NC(=O)CCS(=O)(=O)c2cccc3nsnc23)c1C | 0.9 | 1.1 | / | -12 | / | 9
Cc1ccccc1NS(=O)(=O)c1ccc(OCC(=O)NCc2cccnc2)cc1 | / | / | -1 | / | -6 | /
COc1ccc(C)cc1NC(=O)CN1CCN(C/C=C/c2ccccc2)CC1 | 0.1 | 0.3 | 26 | 67* | 0 | 88*
O=C(O)c1ccc(NS(=O)(=O)c2cc(Cl)ccc2Cl)cc1O | 1 | 0.8 | -14 | 20 | 0 | -1
Cc1nn(CC(O)Cn2c3c(c4ccccc42)CCN(C)C3=O)c(C)c1Br (stereo not drawn) | 0.1 | 0.2 | 12 | 81* | 0 | 91*
Cc1ccc(S(=O)(=O)N2CCCC2C(=O)O)cc1 (stereo not drawn) | 1.1 | 1.2 | 12 | -22 | -6 | -6
CCOc1ccc(-n2c(SCC(=O)Nc3cc(C)on3)nnc2-c2c[nH]c3ccccc23)cc1 | 0.9 | 0.6 | 7 | 40 | -7 | 14
Cc1cn2c(-c3ccc(Cl)cc3)nnc2s1 | 0.4 | 0.9 | -7 | 9 | 3 | 58*
CCOc1ccc(N2CC(C(=O)OCC(=O)NCc3ccccc3)CC2=O)cc1 (stereo not drawn) | 0.8 | 0.6 | / | 39 | / | 16
CCCc1cc(=O)oc2cc(Oc3ncccn3)ccc12 | 0.1 | 0.6 | -5 | 37 | 0 | 88*
CCOC(=O)c1c(NC(=O)CSc2nnc3c(n2)[nH]c2ccc(F)cc23)sc(C(C)=O)c1C | 0.4 | 0.2 | / | 76* | / | 64*
C=CCn1c(SCC(=O)Nc2cc(C)ccc2OC)nnc1-c1ccco1 | 0 | 0.6 | 2 | 43 | -1 | 98*
CCOC(=O)N1CCC(=NNS(=O)(=O)c2cccc([N+](=O)[O-])c2)CC1 | 1.1 | 0.8 | 8 | 16 | -2 | -12

Screening data (PubChem)
